FAS-TE inh: inhibitors of human fatty acid synthase thioesterase domain | P49327 | recombinant FAS-TE, OMFH fluorogenic substrate, fluorescence endpoint | inhibition, % at 15 µM | 360,000 compounds, 0.67% hits | AID 602261;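 active = compounds whose normalised, plate-corrected inhibition of enzyme fluorescence in the single-dose primary screen is 50% or more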;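 note: 0% = DMSO with enzyme and 100% = substrate without enzyme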
Target sequence (P49327 whole entry, looked up, the tested form may be a part): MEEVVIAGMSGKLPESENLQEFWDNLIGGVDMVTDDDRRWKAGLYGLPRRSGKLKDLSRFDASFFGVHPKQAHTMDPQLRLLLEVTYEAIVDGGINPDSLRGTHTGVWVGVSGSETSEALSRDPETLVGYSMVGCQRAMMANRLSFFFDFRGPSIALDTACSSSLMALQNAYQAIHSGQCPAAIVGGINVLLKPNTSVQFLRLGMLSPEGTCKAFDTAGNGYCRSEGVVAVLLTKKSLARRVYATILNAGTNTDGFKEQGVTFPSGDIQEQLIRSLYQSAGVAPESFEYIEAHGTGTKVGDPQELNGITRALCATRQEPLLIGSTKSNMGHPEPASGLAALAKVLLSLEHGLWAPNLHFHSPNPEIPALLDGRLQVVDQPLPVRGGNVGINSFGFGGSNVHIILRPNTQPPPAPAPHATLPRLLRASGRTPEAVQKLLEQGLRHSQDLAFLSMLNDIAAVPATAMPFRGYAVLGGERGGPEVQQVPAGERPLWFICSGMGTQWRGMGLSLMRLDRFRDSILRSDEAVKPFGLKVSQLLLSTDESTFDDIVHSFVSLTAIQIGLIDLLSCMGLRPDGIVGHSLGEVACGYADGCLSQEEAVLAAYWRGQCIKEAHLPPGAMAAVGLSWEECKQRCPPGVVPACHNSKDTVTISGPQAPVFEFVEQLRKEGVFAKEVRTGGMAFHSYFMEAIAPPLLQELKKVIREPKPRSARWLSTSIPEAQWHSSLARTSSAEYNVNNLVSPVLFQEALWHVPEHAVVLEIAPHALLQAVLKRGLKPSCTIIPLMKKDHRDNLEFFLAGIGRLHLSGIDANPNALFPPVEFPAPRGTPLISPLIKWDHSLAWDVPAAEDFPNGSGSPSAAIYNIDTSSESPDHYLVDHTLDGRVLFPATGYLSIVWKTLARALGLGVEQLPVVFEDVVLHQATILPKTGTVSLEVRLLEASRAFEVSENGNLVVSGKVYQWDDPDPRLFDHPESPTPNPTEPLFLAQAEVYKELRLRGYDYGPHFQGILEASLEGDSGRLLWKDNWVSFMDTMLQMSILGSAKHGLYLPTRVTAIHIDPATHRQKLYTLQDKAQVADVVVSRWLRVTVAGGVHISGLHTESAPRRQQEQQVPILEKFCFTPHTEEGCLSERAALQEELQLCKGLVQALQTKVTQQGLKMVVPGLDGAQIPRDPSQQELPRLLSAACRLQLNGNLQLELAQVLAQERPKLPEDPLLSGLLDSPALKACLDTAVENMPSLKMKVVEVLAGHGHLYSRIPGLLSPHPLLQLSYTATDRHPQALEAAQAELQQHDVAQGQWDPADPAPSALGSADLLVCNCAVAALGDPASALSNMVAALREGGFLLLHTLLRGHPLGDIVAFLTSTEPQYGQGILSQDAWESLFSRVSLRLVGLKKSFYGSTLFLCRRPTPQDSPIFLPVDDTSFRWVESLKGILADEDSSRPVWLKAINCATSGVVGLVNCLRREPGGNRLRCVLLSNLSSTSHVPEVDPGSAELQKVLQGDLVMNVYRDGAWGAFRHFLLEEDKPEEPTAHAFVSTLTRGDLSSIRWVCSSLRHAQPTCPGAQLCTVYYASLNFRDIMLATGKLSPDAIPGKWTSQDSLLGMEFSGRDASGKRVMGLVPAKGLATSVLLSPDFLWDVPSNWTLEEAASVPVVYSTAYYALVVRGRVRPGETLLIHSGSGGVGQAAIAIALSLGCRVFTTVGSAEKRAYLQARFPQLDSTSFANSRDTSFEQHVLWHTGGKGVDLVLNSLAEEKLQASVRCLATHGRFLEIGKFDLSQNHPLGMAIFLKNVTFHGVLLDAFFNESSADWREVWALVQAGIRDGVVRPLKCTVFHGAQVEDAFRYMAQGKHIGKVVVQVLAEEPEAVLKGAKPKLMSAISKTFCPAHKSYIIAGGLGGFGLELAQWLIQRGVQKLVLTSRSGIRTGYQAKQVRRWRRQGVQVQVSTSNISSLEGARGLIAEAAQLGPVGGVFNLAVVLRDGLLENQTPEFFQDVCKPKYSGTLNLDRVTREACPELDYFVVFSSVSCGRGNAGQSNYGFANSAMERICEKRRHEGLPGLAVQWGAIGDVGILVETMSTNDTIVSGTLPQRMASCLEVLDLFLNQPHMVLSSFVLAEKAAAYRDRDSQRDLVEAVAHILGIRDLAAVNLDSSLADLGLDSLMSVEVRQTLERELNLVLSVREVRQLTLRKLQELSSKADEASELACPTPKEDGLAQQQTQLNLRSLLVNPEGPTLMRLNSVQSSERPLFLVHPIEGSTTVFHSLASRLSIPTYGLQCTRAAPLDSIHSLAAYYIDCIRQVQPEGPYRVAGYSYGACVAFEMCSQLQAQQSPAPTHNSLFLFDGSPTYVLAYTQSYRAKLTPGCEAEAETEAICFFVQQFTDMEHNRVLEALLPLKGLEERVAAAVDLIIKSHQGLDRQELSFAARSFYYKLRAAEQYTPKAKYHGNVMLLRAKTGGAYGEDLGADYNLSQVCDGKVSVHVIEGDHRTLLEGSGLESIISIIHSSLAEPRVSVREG
GC-B act: GC-B (human) receptor activation; P20594; HEK293-GC-B cells, CNP EC30, cGMP TR-FRET; 0% at EC30 CNP, 100% saturating CNP; activation, % at 10 µM; 370,000 compounds, 0.11% hits; AID 1920062;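 active = activation at 10 µM reaching about 35% in either raw or pattern-adjusted values, limit read from the data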
ADAM17 inh: ADAM17 inhibition, QFRET primary screen. P78536. recombinant ADAM17, EDANS/DABCYL FRET peptide cleavage. inhibition, % at 6.95 µM. 370,000 compounds, 0.83% hits;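 active = inhibition above the mean of compounds lying between control limits plus 3 SD, set per campaign, cut at about 8.5% in these data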;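 note: 0% = DMSO-only wells as the low control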
ADAM10 inh: inhibitors of human ADAM10 | inhibition, % at 7 µM | 370,000 compounds, 0.62% hits | AID 720582 | recombinant ADAM10, EDANS/DABCYL FRET peptide cleavage, 3 h | O14672;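 active = inhibition above a per-campaign cutoff equal to the mean of compounds falling between control-based bounds plus 3 SD, cut at about 20% in these data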;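 note: 0% = DMSO wells while the 100% control is not disclosed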
GC-A act: GC-A (human) enzyme activation. P16066. HEK293 GC-A cells, cGMP TR-FRET, EC30 ANP; 0% at EC30 ANP, 100% saturating ANP. activation, % at 10 µM. 370,000 compounds, 0.14% hits. AID 1671463; in the data active = activation above about 40%
An asterisk follows results filed as active; . = no result shown. The list is not random: actives were taken first. Their share in the collection is about 2%.

SMILES	FAS-TE inh	GC-B act	ADAM17 inh	ADAM10 inh	GC-A act
O=C1NC(=S)SC1=Cc1ccccc1Cl	6	-7	1	5	-5
COc1ccc(OC)c(NC(=O)c2nnn(Cc3ccccc3C)c2N)c1	26	0	7	27*	5
Cc1ccc(C(C(=O)NC2CCCC2)N(C(=O)Cc2cccs2)c2ccc3c(c2)OCCO3)cc1 (centres undefined)	61*	-4	2	15	-12
CCc1ccc(Nc2nnc(SC3CCOC3=O)s2)cc1 (centres undefined)	-2	1	-1	-1	48*
Cc1cccc(-n2c(SCC(=O)N3CC(=O)Nc4ccccc43)nc3ccccc3c2=O)c1	7	-7	-3	-4	-28
CCC(=O)Nc1cc(C(=O)OCC(=O)c2ccc(Cl)cc2Cl)ccc1C	0	2	2	11	57*
CCCCNS(=O)(=O)CC1NCc2cc(F)ccc21 (centres undefined)	.	-2	0	1	3
COc1ccc(Cl)cc1S(=O)(=O)N1CCN(c2ccc(F)cc2)CC1	34	0	0	7	-2
Cn1cccc1/C=N/NC(=O)c1ccccn1	-5	7	-3	-4	2
Cc1ccccc1NC(=O)CN1CCN(c2nc(-c3ccccc3)cs2)CC1	.	3	4	6	0
CCN(Cc1ccccc1)C(=O)CCCN1C(=O)COc2ccc(C)cc21	.	-9	0	-3	-8
O=C(Nc1ccc2c(c1)CCC2)c1cc(S(=O)(=O)N2CCN(c3ccccc3)CC2)ccc1Cl	16	4	7	22*	-2
O=S(=O)(c1cccs1)N1CCC(c2cn3ccccc3n2)CC1	.	-2	-9	-31	3
O=C(OCC#CCSc1nnc(-c2ccc3ccccc3c2)o1)c1cccs1	.	-8	1	4	1
CCCOc1ccccc1N/C(=N\S(=O)(=O)c1ccc(C)cc1)Nc1nc(C)cc(C)n1	25	54*	2	-7	45*
Cc1cc(C(=O)CSc2nnc(-c3ccc(Cl)cc3)n2C)c(C)n1CC1CCCO1 (centres undefined)	-9	-3	-4	-5	0
Cc1nn(C)cc1CNC(=O)Nc1cccc(Cl)c1	-4	0	-1	-11	-4
Cn1c(SCC(=O)NCC2CCCO2)ncc(C(=O)Nc2ccc(Cl)cc2)c1=O (centres undefined)	5	-11	-2	-5	45*
Cc1ccc2nc(-c3ccc(Cl)cc3)c(Cc3cccc(F)c3)n2c1	.	36*	-9	-33	27
O=C(CSc1nnc(-c2ccccc2)n1Cc1ccco1)Nc1ccc(Oc2ccccc2)cc1	.	8	0	-5	0
CC(COc1ccccc1C#N)CN1CCC(C(O)(c2ccccc2)c2ccccc2)CC1 (centres undefined)	.	-15	2	4	-27
CCOC(=O)N1CCN(C(=O)C[C@H]2C[C@@]3(C(=O)OC)C(=C[C@H](C(C)C)O[C@@H]3C3CC3)N(Cc3ccco3)C2=O)CC1	.	6	3	7	2
O=C(CSc1nnc(-c2ccccn2)n1-c1ccccc1)c1ccc(F)cc1	.	-3	1	-6	1
CN1CCCC(n2nc(Cc3ccc(Cl)cc3)c3ccccc3c2=O)CC1 (centres undefined)	0	118*	-2	-10	-15
CCCCNS(=O)(=O)c1ccc2nc(SCC(=O)Nc3sccc3C#N)[nH]c2c1	8	9	13*	20*	2
SMILES	FAS-TE inh	GC-B act	ADAM17 inh	ADAM10 inh	GC-A act
Clc1ccc(C2=NNC(=NCc3ccc4c(c3)OCO4)SC2)cc1	5	-6	12*	11	0
CC1(Cc2cccc(F)c2)C(=O)Nc2ccc(OC(F)(F)F)cc21 (centres undefined)	14	-5	4	10	-5
Cc1ccc(S(=O)(=O)c2nnn3c2nc(N2CCOCC2)c2ccccc23)cc1	37	38*	-1	-4	34
C[C@]12C(=O)N(c3cccc(Cl)c3)C(=O)N1[C@H]1c3ccccc3OC[C@@H]1[C@H]2c1ccccc1	76*	.	.	.	.
Cc1oc(C(C)(C)C)cc1-c1cc(NC(=O)c2ccc([N+](=O)[O-])cc2)n[nH]1	-17	57*	4	7	44*
CCOC(=O)[C@@H]1[C@H]2COc3ccc(Br)cc3[C@@H]2N2C(=O)N(c3ccc(Br)cc3)C(=O)[C@]12C	72*	2	-1	3	4
C[C@H](CO)N1C[C@H](C)[C@@H](CN(C)Cc2ccc(Oc3ccccc3)cc2)Oc2c(NC(=O)C3CC3)cccc2C1=O	21	2	8	22*	-4
CC1(C)CC2CC(C)(CN2S(=O)(=O)c2ccc(C(=O)Nc3cccc(S(=O)(=O)N4CCOCC4)c3)cc2)C1 (centres undefined)	48	3	20*	26*	-5
O=C1CCCN1CCCNc1nc2c(S(=O)(=O)c3ccccc3)nnn2c2ccc(Cl)cc12	42	48*	-25	-68	36
CC(=O)N1C[C@@H](c2c[nH]c3ccccc23)C=C[C@H]1C(=O)NS(=O)(=O)c1ccc(C)cc1	.	6	-8	-14	-4
NC1=NC(=O)/C(=C\c2ccc(-c3ccc(Cl)cc3)o2)S1	-11	38*	-4	5	33
CC1=C(C(=O)N2CCOCC2)C(c2ccc(O)cc2)NC(=S)N1 (centres undefined)	-11	41*	5	7	32
Cn1c(=O)c2[nH]c(Cc3cccc(O)c3)nc2n(C)c1=O	-6	1	-4	-3	4
Cc1ccc(F)c(Cn2cnc3c(cnn3C(C)(C)C)c2=O)c1Cl	23	38*	-2	0	32
COc1ccc(S(=O)(=O)N2CCc3ccccc3C2)cc1OC	6	5	4	21*	4
COC(=O)[C@]12C[C@H](CC(=O)N3CCSCC3)C(=O)N(Cc3ccco3)C1=C[C@H](C1CCCC1)O[C@@H]2C	.	-10	-3	1	-7
O=C(c1cnn2c(C(F)(F)F)cc(-c3cccs3)nc12)N1CCN(Cc2ccccc2)CC1	11	46*	-13	-25	51*
Cc1cccc(C2C3=C(Nc4[nH]n(-c5ccccc5)c(=O)c42)c2ccccc2C3=O)c1 (centres undefined)	9	-3	9.8*	16	8
COC(=O)[C@@]1(Cc2ccc(OC)cc2)[C@H]2c3cc(C(=O)N4CCCC4)n(Cc4ccc(C)o4)c3C[C@H]2CN1C(=O)c1ccccc1	.	3	3	8	-1
